# Reference: a collection of fitness landscapes (doi:10.1016/j.celrep.2020.107928)
# Over roughly 81,000 sequences, “one-hybrid fitness for binding parS DNA” has its median near -0.17; the highest 2% begin near 0.51. Only a selection was taken, and the highest values are over-represented in it overall.
# B1: Caulobacter ParB omega fusion; a variant is named by its letters at X, in order, B8GW30 (parent)
# chain: MESVVVGEPGMSEGRRGLGRGLSALLGEVDAAPAQAPGEQLGGSREAPIEILQRNPDQPRRTFREEDLEDLSNSIREKGVLQPILVRPSPDTAGEYQIVAGERAWRAAQRAGLKTVPIMVRELDDLAVLEIGIIENVQRADLNVLEEALSYKVLMEKFERTQENIAQTIGKSXSHVANXMRLLXLPDEVQSYLVSGELTAXHARAIAAAADPVALAKQIIEGGLSVRETEALARKAPNLSAGKSKGGRPPRVKDTDTQALESDLSSVLGLDVSIDHRGSTGTLTITYATLEQLDDLCNRLTRGI
# Variants of: B1
# Experiment: one-hybrid fitness for binding parS DNA (scaled: cognate 1, non-cognate 0); higher = stronger binding
# Conditions: with parS DNA site
# Summary of the method: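 Selection: bacterial one-hybrid in E. coli USO, HIS3 reporter with the site 19 bp from the promoter, 48 hours at 37°C on M9-minus-histidine plus 0.1 mM IPTG and 5 mM 3-AT. Libraries were Caulobacter ParB with four randomised specificity codons, sequenced on Illumina before and after selection. Fitness is the rescaled log change in variant-to-wild-type read ratio, anchored to the cognate and non-cognate sites.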
row,Variant,one-hybrid fitness for binding parS DNA
1,WSWS,≤ 0.2
2,QFTQ,≤ 0.2
3,VLWE,≤ 0.2
4,PVLP,≤ 0.2
5,RYND,0.213
6,RYDS,0.987
7,RYNH,≤ 0.2
8,RYNS,0.872
9,RYDN,0.407
10,RYDD,≤ 0.2
11,EDLC,≤ 0.2
12,ANQD,≤ 0.2
13,TARG,≤ 0.2
14,KMSG,≤ 0.2
15,RYEF,0.236
16,RYEY,0.434
17,RYEH,≤ 0.2
18,RYEC,0.926
19,RYEN,0.348
20,RYEG,0.901
21,RYEK,≤ 0.2
22,RYES,0.975
23,RYET,0.772
24,RYEM,0.275
25,RYEP,≤ 0.2

row,Variant,one-hybrid fitness for binding parS DNA
1,RYED,≤ 0.2
2,PNCQ,≤ 0.2
3,QNHC,≤ 0.2
4,RNEA,0.253
5,CLSL,≤ 0.2
6,SSKF,≤ 0.2
7,VNMC,≤ 0.2
8,RMAC,0.994
9,RMFR,≤ 0.2
10,RMAK,≤ 0.2
11,RMFN,0.459
12,RMAF,0.253
13,RMFC,0.966
14,MTRT,≤ 0.2
15,LSYV,≤ 0.2
16,LACS,≤ 0.2
17,RKNN,0.327
18,RKNS,0.766
19,RKDP,≤ 0.2
20,RKDS,0.886
21,RKNH,≤ 0.2
22,RKDD,≤ 0.2
23,QQTE,≤ 0.2
24,TVLW,≤ 0.2
25,QYWT,≤ 0.2

row,Variant,one-hybrid fitness for binding parS DNA
1,AHYS,≤ 0.2
2,RWFC,0.6
3,RWAH,≤ 0.2
4,RWAP,≤ 0.2
5,RWAC,0.721
6,RWFR,≤ 0.2
7,RWFM,≤ 0.2
8,HYMG,≤ 0.2
9,CCLT,≤ 0.2
10,HCNG,≤ 0.2
11,RVFC,0.972
12,RVAP,≤ 0.2
13,RVFR,≤ 0.2
14,RVAC,0.982
15,RVFF,0.303
16,RVAD,≤ 0.2
17,YKSS,≤ 0.2
18,DLKY,≤ 0.2
19,KPVK,≤ 0.2
20,RTYF,0.259
21,RTRF,0.627
22,RCKF,0.541
23,RTKF,0.734
24,RPKF,≤ 0.2
25,RSKF,0.35

row,Variant,one-hybrid fitness for binding parS DNA
1,RTDF,≤ 0.2
2,RTVF,≤ 0.2
3,RWHR,≤ 0.2
4,RPGM,≤ 0.2
5,VKLS,≤ 0.2
6,EMNC,≤ 0.2
7,QAGG,≤ 0.2
8,VSVK,≤ 0.2
9,LNGG,≤ 0.2
10,RVIS,0.981
11,RVPS,0.812
12,RVPD,≤ 0.2
13,RVPP,≤ 0.2
14,RVIP,≤ 0.2
15,RVID,≤ 0.2
16,PTIM,≤ 0.2
17,CNLM,≤ 0.2
18,LLRY,≤ 0.2
19,EDTE,≤ 0.2
20,RSDG,0.84
21,RENG,0.302
22,RCNG,0.966
23,RSNK,≤ 0.2
24,RSYR,≤ 0.2
25,RSNG,1

row,Variant,one-hybrid fitness for binding parS DNA
1,RSYG,0.991
2,RDNG,≤ 0.2
3,RSDF,≤ 0.2
4,REDG,≤ 0.2
5,RPNG,≤ 0.2
6,RSYF,0.233
7,YWPS,≤ 0.2
8,CLAE,≤ 0.2
9,SEHQ,0.354
10,DVPP,≤ 0.2
11,PLMI,≤ 0.2
12,HVLG,≤ 0.2
13,AYDG,≤ 0.2
14,RCDG,0.959
15,RDDG,≤ 0.2
16,RPDG,≤ 0.2
17,EYDG,≤ 0.2
18,SQTL,≤ 0.2
19,RKIC,0.811
20,RAIC,0.782
21,RSIC,0.718
22,RKIF,≤ 0.2
23,RSIN,0.269
24,RSIH,≤ 0.2
25,RKPC,0.488

row,Variant,one-hybrid fitness for binding parS DNA
1,RAIM,0.209
2,RDIC,≤ 0.2
3,RCIC,0.906
4,RAPC,0.485
5,RPIC,≤ 0.2
6,ARLT,≤ 0.2
7,THAD,≤ 0.2
8,PYVA,≤ 0.2
9,HQCG,≤ 0.2
10,HLKN,≤ 0.2
11,RHIN,≤ 0.2
12,RHIC,0.651
13,RHPC,0.367
14,RNVF,≤ 0.2
15,RNKD,≤ 0.2
16,RNVR,≤ 0.2
17,RNVC,0.599
18,RNKC,0.917
19,RNKP,≤ 0.2
20,IKLC,≤ 0.2
21,LQAE,≤ 0.2
22,IYHY,≤ 0.2
23,VEVT,≤ 0.2
24,NPKT,≤ 0.2
25,ITLC,≤ 0.2

row,Variant,one-hybrid fitness for binding parS DNA
1,ARFV,≤ 0.2
2,RIVR,≤ 0.2
3,RIVF,0.378
4,RIKN,0.451
5,RIKG,0.959
6,RIVG,0.946
7,RIKK,≤ 0.2
8,HGLV,≤ 0.2
9,DGHT,≤ 0.2
10,QIRE,≤ 0.2
11,RTIM,0.279
12,RTIC,0.912
13,RTPF,≤ 0.2
14,RTIY,0.418
15,RTPC,0.625
16,QSQK,≤ 0.2
17,CSYS,≤ 0.2
18,TQQS,≤ 0.2
19,RYDY,0.422
20,RYNP,≤ 0.2
21,RYDC,0.949
22,RYNN,0.364
23,RYNC,0.86
24,RYDQ,0.223
25,PYET,≤ 0.2

row,Variant,one-hybrid fitness for binding parS DNA
1,QEHT,≤ 0.2
2,KIRI,≤ 0.2
3,THLT,≤ 0.2
4,CDLR,≤ 0.2
5,RINA,0.596
6,NINA,≤ 0.2
7,RIDA,0.55
8,GNPS,≤ 0.2
9,RCND,≤ 0.2
10,VLGC,≤ 0.2
11,NLPL,≤ 0.2
12,PQIT,≤ 0.2
13,SCSQ,≤ 0.2
14,QQAG,≤ 0.2
15,RKPD,≤ 0.2
16,RKPP,≤ 0.2
17,RKIH,≤ 0.2
18,RKIG,0.855
19,RKIN,0.322
20,RKPG,0.552
21,MVDG,≤ 0.2
22,KIKY,≤ 0.2
23,NDWV,≤ 0.2
24,VADQ,≤ 0.2
25,INHN,≤ 0.2

row,Variant,one-hybrid fitness for binding parS DNA
1,RPKW,≤ 0.2
2,RTVW,0.218
3,RTKW,0.668
4,RTRW,0.542
5,RTDW,≤ 0.2
6,RTYW,0.262
7,NNGS,≤ 0.2
8,PVIL,≤ 0.2
9,PSIS,≤ 0.2
10,TSQY,≤ 0.2
11,PQCN,≤ 0.2
12,RTDP,≤ 0.2
13,RTNG,0.968
14,RTNH,≤ 0.2
15,RTDD,≤ 0.2
16,RTDG,0.935
17,RTNF,0.403
18,MGVN,≤ 0.2
19,DGDV,≤ 0.2
20,WCVR,≤ 0.2
21,CTRY,≤ 0.2
22,YMTL,≤ 0.2
23,CALA,≤ 0.2
24,RNWM,≤ 0.2
25,RNGN,0.242

row,Variant,one-hybrid fitness for binding parS DNA
1,RNWQ,≤ 0.2
2,RNGG,0.841
3,RNWG,0.651
4,RNLY,0.303
5,RNSH,≤ 0.2
6,RNSD,≤ 0.2
7,RNLG,0.831
8,RNGH,≤ 0.2
9,RNLQ,≤ 0.2
10,RNSG,0.921
11,DCGR,≤ 0.2
12,MWMK,≤ 0.2
13,TMVR,≤ 0.2
14,TWPL,≤ 0.2
15,YNCT,≤ 0.2
16,YGAI,≤ 0.2
17,AARF,≤ 0.2
18,ITIY,≤ 0.2
19,RNYP,≤ 0.2
20,RNYR,≤ 0.2
21,RNCF,≤ 0.2
22,RNYG,0.789
23,RNHK,≤ 0.2
24,RNCH,≤ 0.2
25,RNHM,≤ 0.2

row,Variant,one-hybrid fitness for binding parS DNA
1,RNQF,≤ 0.2
2,RNQG,0.882
3,RNCG,0.771
4,RNHG,0.866
5,RNQQ,≤ 0.2
6,GTAW,≤ 0.2
7,LGVR,≤ 0.2
8,PMST,≤ 0.2
9,LAKV,≤ 0.2
10,PYNM,≤ 0.2
11,TKAL,≤ 0.2
12,PHQS,≤ 0.2
13,QTGN,≤ 0.2
14,NQIG,≤ 0.2
15,LHGR,≤ 0.2
16,WVYT,≤ 0.2
17,VPRP,≤ 0.2
18,RNRY,0.503
19,RNRK,≤ 0.2
20,RNRG,0.94
21,FALT,≤ 0.2
22,KIQT,≤ 0.2
23,TSHI,≤ 0.2
24,RVKC,0.813
25,RVKR,≤ 0.2

row,Variant,one-hybrid fitness for binding parS DNA
1,RVVC,0.914
2,RVVR,≤ 0.2
3,RVKF,0.355
4,RVVQ,≤ 0.2
5,DKVG,≤ 0.2
6,QKKI,≤ 0.2
7,HVMR,≤ 0.2
8,RCEP,≤ 0.2
9,RLEP,≤ 0.2
10,RFEN,0.342
11,RAED,≤ 0.2
12,RAES,0.948
13,RFES,0.881
14,RFEP,≤ 0.2
15,RAEN,0.337
16,RLES,1
17,RPES,≤ 0.2
18,RCES,1.02
19,RLEH,0.228
20,SMRL,≤ 0.2
21,HSNG,≤ 0.2
22,IHDA,≤ 0.2
23,GPGK,≤ 0.2
24,LPNM,≤ 0.2
25,LTRT,≤ 0.2

row,Variant,one-hybrid fitness for binding parS DNA
1,GAAR,≤ 0.2
2,NIPL,≤ 0.2
3,RHES,0.962
4,RGES,0.554
5,RREN,0.3
6,RRES,0.752
7,RHED,≤ 0.2
8,RHEN,0.369
9,RSEP,≤ 0.2
10,RSES,0.902
11,RGEN,≤ 0.2
12,RSEH,≤ 0.2
13,RGED,≤ 0.2
14,RRED,≤ 0.2
